In PubChem BioAssay AID624296 (National Center for Advancing Translational Sciences (NCATS), 2012):
Screen size: about 350,000 compounds; about 9,900 (2.8%) were called active. Where a call stands in place of a potency, no number is given. Inconclusive results (about 15%) are left out. The sample holds actives, similar compounds and a random draw of the others, so the mix is not that of the screen. Calls come from the whole dose curve; as a rule, active = well fitted activation curve with a large enough effect; inconclusive = small, poorly fitted or top-dose-only effect; inactive = no such curve, though single readings can be large or run the other way.

assay: A quantitative high throughput screen for small molecules that induce DNA re-replication in MCF 10a normal breast cells.; note: nearly all actives have a fitted effect of over 50% in size; details: MCF 10A DNA re-replication, Hoechst nuclear intensity, 48 h; series mostly up to 46.1 µM
From the text: H Molecular Libraries Probe Production Network [MLPCN]
NIH Chemical Genomics Center [NCGC]
Assay Provider: Melvin DePamphilis, NICHD, NIH
Eukaryotic cells normally restrict genome duplication to once per cell division. When this process is aberrant, DNA re-replication occurs when cells reinitiate DNA replication before the first round of replication is complete. DNA re-replication induces the DNA damage response, arrests cell proliferation, and triggers apoptosis. The cell cycle components cyclin A, Cdt-1, Cdc6 and geminin are critical regulators of this process and their misregulation results in DNA re-replication in normal and cancer cells. To identify compounds that induce re-replication in normal cells, an image-based assay was used to measure DNA content of nuclei, as detected by the fluorescent DNA binding dye, Hoechst. Cell nuclei were imaged by a fluorescence scanning plate imager and compounds that induce DNA re-replication were identified by the increase of nuclei with elevated fluorescence intensity
For screening, 250 cells in 5 uL/well were dispensed into black clear 1536-well plates (Aurora) using a solenoid-based dispenser. Following transfer of 23 nL compound or DMSO vehicle by a pin tool, the plates were incubated 48 hr at 37 C and 5% CO2. After addition of 1 uL/well Hoescht stain, the plates were incubated 40 min at 37 C, 5% CO2 and total intensity of fluorescent objects (nuclei) were enumerated by an Acumen Explorer Ex3 (TTP LabTech) fluorescence scanning plate imager (405 nm excitation, 500-530 nm emission).
Keywords: NIH Roadmap, MLPCN, MLI, MLSMR, qHTS, NCGC, DNA replication, cancer
Potency is the fitted concentration of half-maximal effect.

Row | Structure (SMILES) | Potency
1 | Cc1c(C)n(Cc2ccc(Cl)cc2)c2ccc(C(=O)NCCCN3CCOCC3)cc12 | 23.1 µM (active)
2 | Cn1c(C(=O)NCCc2ccsc2)cc2c(=O)n(C)c3ccccc3c21 | inactive
3 | O=C(CN1CCc2ccccc2C1)Nc1cccc(S(=O)(=O)N2CCOCC2)c1 | inactive
4 | NC(=O)c1ccc(N2CCCC2)nc1 | inactive
5 | S=c1[nH]nc(CSCc2ccc(Cl)cc2Cl)n1-c1ccccc1 | 20.6 µM (active)
6 | O=C(CSc1nccn1-c1cccc(F)c1)NC1CCCC1 | inactive
7 | O=C(O)CC1=C(Nc2ccccc2)C(=O)N(c2ccccc2)C1c1ccc(Cl)cc1 (stereo not given) | inactive
8 | Cc1ccc(F)cc1NC(=O)CSCc1c(C)noc1C | inactive
9 | O=C(Nc1cccc(C(F)(F)F)c1)c1cc(Br)cc(Br)c1O | 4.73 µM (active)
10 | COc1ccc(/C=C/C(=O)Nc2c(C)nn(C)c2C)cc1COc1ccc(Br)cc1 | 4.61 µM (active)
11 | CC(NC(=O)c1ccccc1)C(=O)OCC(=O)Nc1cccc(S(=O)(=O)N2CCCC2)c1 (stereo not given) | inactive
12 | CCn1nc(NC(=O)c2ccco2)c2cc3ccc(C)cc3nc21 | 8.91 µM (active)
13 | CCN(CC(=O)Nc1cc(Cl)ccc1C)C(=O)CSCc1ccccc1 | inactive
14 | CC/C(=C(/c1ccccc1)c1ccc(OCC[N+](C)(C)C)cc1)c1ccccc1 | inactive
15 | Cc1ccc(N2NC(=O)/C(=C/C=C/c3ccco3)C2=O)cc1C | 23.1 µM (active)
16 | C[C@H](O)[C@@H]1C(=O)N2CCc3ccc(N4CCOCC4)cc3[C@@H]2C[C@@H]1N(C)C(=O)C(C)(C)C | inactive
17 | COc1cc2c(-c3ccc4c(c3)OCO4)c(-c3ccsc3)oc(=O)c2cc1OC | inactive
18 | COc1ccc(NC(=O)COC(=O)c2n[nH]c3ccccc23)c(OC)c1 | inactive
19 | Cc1cc(C)c2c3c(sc2n1)C(c1ccccc1)C(C#N)=C(N)O3 (stereo not given) | 2.82 µM (active)
20 | O=C(COC(=O)CN1C(=O)C2CCCCC2C1=O)Nc1ccc(F)c(F)c1F (stereo not given) | inactive
21 | O=C(COc1ccc(F)cc1Br)NCC1COc2ccccc2O1 (stereo not given) | inactive
22 | CN(C)c1ccc(/C=N/N(Cc2ccccc2)c2ccccc2)cc1 | inactive
23 | CCOc1ccccc1NC(=O)CCc1ccc(C)o1 | inactive
24 | CCC(Cc1ccccc1)NC(=O)C1CCCCC1 (stereo not given) | 0.651 µM (active)
25 | COc1cc(C2CC(=O)Oc3cc(OC)c(OC)c(OC)c32)cc(OC)c1OC (stereo not given) | inactive

Row | Structure (SMILES) | Potency
26 | CC(C)Sc1nc(N)nc2c1ncn2C1OC(CO)C(O)C1O (stereo not given) | inactive
27 | COc1cccc(C=CC(=O)C=CC=Cc2ccccc2)c1 | 16.4 µM (active)
28 | COc1ccc(-c2csc(N3CCN(Cc4ccc5c(c4)OCO5)CC3)n2)cc1 | inactive
29 | O=C1CSC(=S)N1c1ccc(O)cc1 | 16.4 µM (active)
30 | Cc1ccc(Nc2nc(-c3ccc(O)cc3O)cs2)nc1 | inactive
31 | COc1ccc(CNC(=O)c2cc3c(=O)n4ccccc4nc3n(CC3CCCO3)c2=N)cc1 (stereo not given) | 9.2 µM (active)
32 | O=C(Cn1cnc2c(OCc3ccccc3)ncnc21)NCc1nc2ccccc2[nH]1 | inactive
33 | O=C(CSc1ncnc2sccc12)N1CCN(C(=O)c2cccs2)CC1 | inactive
34 | CC(=O)c1c(N2CCOCC2)nc(=S)n(Cc2ccccc2)c1C | inactive
35 | N#Cc1cccc(NC(=O)C2CCCN(C(=O)c3ccc(Cl)cc3)C2)c1 (stereo not given) | inactive
36 | CC1=C(C(=O)OCc2ccccc2)C(c2ccc(C(F)(F)F)cc2)NC(=O)N1CCCCCC(=O)O (stereo not given) | inactive
37 | Cn1c(N)c(C(=O)COC(=O)c2cccc(S(=O)(=O)N3CCOCC3)c2)c(=O)n(C)c1=O | inactive
38 | COc1ccc(CNC(=O)COC(=O)c2sccc2C)cc1OC | inactive
39 | c1csc(-c2nc(-c3ccncc3)no2)c1 | inactive
40 | CC1(C)Cc2c(cnn2-c2cccc(F)c2)C(NC(=O)c2cc[n+]([O-])cc2)C1 (stereo not given) | inactive
41 | O=C1C=C(c2ccnc3cc(Cl)ccc23)C[C@@H](c2ccc3c(c2)OCO3)C1 | inactive
42 | CCCc1cc(=O)[nH]c(SCC(=O)Nc2ccc(S(=O)(=O)N3CCCC3)cc2)n1 | inactive
43 | Nn1c(SCC(=O)Nc2nccs2)nnc1-c1ccco1 | inactive
44 | CCOC(=O)[C@H]1[C@H]2COc3cc(OC)ccc3[C@@H]2N2C(=O)CN(Cc3ccc(Cl)cc3)C(=O)[C@@]12C | inactive
45 | O=C(c1ccc(Oc2ccc(Cl)cc2)c([N+](=O)[O-])c1)N1CCCC1 | inactive
46 | CC(C)(C)OC(=O)CNC(=O)c1[nH]cnc1C(=O)N[C@@H](CCCCN)C(=O)OC(C)(C)C | inactive
47 | CN(c1cccc(NC(=O)Nc2ccc(Cl)cc2)c1)S(C)(=O)=O | 13 µM (active)
48 | COc1ccc(OC)c(C(=O)c2ccc(Cl)cc2)c1 | inactive
49 | N#Cc1ccccc1NC(=O)COc1c(Br)cc(Br)c2cccnc12 | 25.9 µM (active)
50 | COc1ccccc1N1CC(C(=O)Nc2ccc(S(=O)(=O)N3CCOCC3)cc2)CC1=O (stereo not given) | inactive

Row | Structure (SMILES) | Potency
51 | C/C(=N\Nc1ccccc1)c1cccs1 | inactive
52 | CCCN(CC(=O)Nc1ccccc1C)C(=O)c1ccc2[nH]c3c(c2c1)CC(C)CC3 (stereo not given) | 1.3 µM (active)
53 | Cc1cccc(C(=O)NCC(=O)OCC(=O)N2CC3(C)CC2CC(C)(C)C3)c1 (stereo not given) | inactive
54 | O=c1c2ccccc2ccc2ccc(P(=O)(O)O)cc12 | inactive
55 | S=c1[nH]nc(-c2ccco2)n1/N=C/c1ccccc1 | inactive
56 | Nc1c(N(Cc2ccco2)C(=O)c2cccc(F)c2)c(=O)[nH]c(=O)n1Cc1ccccc1 | inactive
57 | COc1ccc(N2CCN(C(C)=C3C(=O)c4ccccc4C3=O)CC2)cc1 | inactive
58 | CCCCCCCCCCOC(=O)Cn1c(COc2ccc(C)cc2)[n+](C)c2ccccc21 | 23.1 µM (active)
59 | O=C(CNC(=O)c1ccc2ccccc2c1)Nc1ncccc1O | inactive
60 | COc1ccc(Br)cc1CN(C)C(=O)C1CC(=O)N(C2CCCC2)C1 (stereo not given) | inactive
61 | Nn1c(SCC(=O)NC2CCCc3ccccc32)nnc1C1CC1 (stereo not given) | inactive
62 | COc1cc2ccccc2cc1C(=O)Nc1ccccc1C | inactive
63 | O=C(Nc1ccncc1)c1ccc(Cl)c([N+](=O)[O-])c1 | inactive
64 | CCCn1c(=NC(C)=O)c(C(=O)OCC)cc2c(=O)n3ccccc3nc21 | inactive
65 | O=C(Nc1ccc2ccccc2c1[N+](=O)[O-])c1ccccc1 | inactive
66 | CN1CCN(CC(O)COCc2ccc3c(c2)OCO3)CC1 (stereo not given) | 20.6 µM (active)
67 | Cc1cnc(NC(=O)c2ccc(Cl)nc2)s1 | inactive
68 | CCOC(=O)c1c(-c2ccccc2)oc2ccc(OCC(N)=O)cc12 | inactive
69 | CCOC(=O)c1ccccc1NC(=O)COC(=O)C(Cc1c[nH]c2ccccc12)NC(C)=O (stereo not given) | inactive
70 | CCOC(=O)N(Cc1ccccc1)C1CC1 | inactive
71 | O=C(CN1CCN(C2CCS(=O)(=O)C2)CC1)N1N=C(c2ccc(Cl)cc2)CC1c1ccco1 (stereo not given) | inactive
72 | C=CC1=C(C(=O)O)N2C(=O)[C@@H](NC(=O)/C(=N\OCC(=O)O)c3csc(N)n3)[C@H]2SC1 | inactive
73 | COc1ccc2sc(-c3ccc(N(C)C)cc3)c(-c3ccc4cc[nH]c4c3)c2c1 | 16.4 µM (active)
74 | Cn1c(C(=O)NCCCN2CCN(c3cccc(Cl)c3)CC2)cc2c(=O)n(C)c3ccccc3c21 | 14.6 µM (active)
75 | Cc1ccc(N/C=C/C(=O)c2ccccc2)cc1C | inactive

Row | Structure (SMILES) | Potency
76 | CCCCSc1nc2ccccc2[nH]1 | inactive
77 | COc1ccc(NS(=O)(=O)c2cc(NC(=O)COc3ccccc3F)ccc2OC)cc1 | inactive
78 | C[C@H](CO)N1C[C@H](C)[C@H](CN(C)CC2CC2)Oc2ccc(NC(=O)CCN3CCOCC3)cc2C1=O | inactive
79 | CC(=O)Nc1ccc(S(=O)(=O)Nc2ccc(N3CCCCC3)cc2)cc1 | inactive
80 | O=C(CN1C(=O)COc2ccccc21)NCCN1CCc2ccccc2C1 | inactive
81 | Cc1ccc(S(=O)(=O)c2c(COC(=O)c3cccc(Cl)c3)c(-c3ccccc3)nn2C)cc1 | inactive
82 | CCOC(=O)c1sc2nc(SC)nc(-c3ccccc3)c2c1N | inactive
83 | CCCCNC(=O)CCn1c(=S)[nH]c2cc3c(cc2c1=O)OCO3 | inactive
84 | CC(=O)NC(CC(=O)Nc1ccc(S(=O)(=O)N2CCOCC2)cc1)c1ccccc1 (stereo not given) | inactive
85 | Cc1ccc(C(=O)/C=C/c2c(C)nn(-c3ccccc3)c2Cl)cc1 | 16.4 µM (active)
86 | CCCSc1ccc([C@H]2N[C@@](Cc3ccccc3)(C(=O)OC)[C@H]3C(=O)N(C)C(=O)[C@@H]23)cc1 | inactive
87 | OC1CCCN(c2ncnc3c2nnn3Cc2c(F)cccc2Cl)C1 (stereo not given) | 16.4 µM (active)
88 | CCC(=O)N1CCN(c2ccccc2NC(=O)COc2cccc(C)c2C)CC1 | inactive
89 | COc1ccc(Cn2c(=S)[nH]c3cc(C(=O)NCCCN4CCOCC4)ccc3c2=O)cc1 | inactive
90 | CCC(C)C1(C2CCCC2)NC(=O)NC1=O (stereo not given) | inactive
91 | CC(=O)c1ccc(N2CCN(C(=O)c3ccc(Cl)c(S(=O)(=O)NC4CC4)c3)CC2)c(F)c1 | inactive
92 | Cn1c(N)cc(=O)n(C)c1=S | inactive
93 | COc1cc2ccccc2cc1C(=O)Nc1ccc(NC(=O)c2cccs2)cc1 | inactive
94 | COc1cccc(OC)c1C(=O)Nc1sc2c(c1C(N)=O)CCCC2 | inactive
95 | Cc1nnc(NC(=O)/C=C/c2ccco2)s1 | inactive
96 | CC(=O)c1cc(C#N)c(N2CCCCC2)nc1C | inactive
97 | Cc1cccc(N(CC(=O)N=Nc2c(O)[nH]c3ccccc23)S(C)(=O)=O)c1C | inactive
98 | C=CC[C@@H](CC(=O)N[C@@H](CO)Cc1ccccc1)C(=O)NCCOC(=O)[C@@H](CC=C)CC(=O)OC(C)(C)C | inactive
99 | Cc1ccc(CSc2nc(-c3ccccc3)c(C#N)c(=O)[nH]2)cc1 | inactive
100 | O=C(NCc1ccc2c(c1)OCO2)c1ccc(Cl)s1 | inactive
